PubChem BioAssay AID492953 (The Scripps Research Institute Molecular Screening Center, 2010)
About 4,200 (1.2%) of roughly 340,000 compounds were called active. This is one part of a sample in which actives are shown more often than they occur. Unmarked numbers belong to inactive results.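 The calls were made as follows: active = inhibition above the mean of all tested compounds plus 3 SD (cut at about 24% in these data); inactive = the rest.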

These compounds were tested against Platelet-activating factor acetylhydrolase IB subunit alpha2 (Homo sapiens) (UniProt P68402) (assay: PAFAH1B2 enzyme inhibitors, primary screen, biochemical, fluorescence polarization, human (AID 492953;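 also: 0% = enzyme with DMSO and 100% = wells lacking PAFAH1B2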)). Conditions: recombinant PAFAH1B2, FP-rhodamine activity probe, at 3.39 µM, hits give high values.
Chain of Platelet-activating factor acetylhydrolase IB subunit alpha2 (Homo sapiens) (P68402 whole entry, looked up): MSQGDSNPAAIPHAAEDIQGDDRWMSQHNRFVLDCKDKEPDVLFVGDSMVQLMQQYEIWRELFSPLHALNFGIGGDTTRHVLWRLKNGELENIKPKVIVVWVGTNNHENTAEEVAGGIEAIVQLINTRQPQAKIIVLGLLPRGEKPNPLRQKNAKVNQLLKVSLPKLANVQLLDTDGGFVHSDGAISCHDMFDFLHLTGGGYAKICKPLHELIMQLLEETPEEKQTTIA

Row | Structure (SMILES) | inhibition
1 | O=C(NCc1cccc(Cl)c1)C1=CC=CN2CCS(=O)(=O)N=C12 | 6%
2 | CN1CCN(C(=O)CCc2ncc(C(F)(F)F)cc2Cl)CC1 | -0.83%
3 | O=[N+]([O-])c1ccc(NCCCO)c(C(F)(F)F)c1 | 6.89%
4 | COc1cccc(CNn2cn[nH]c2=S)c1OCc1ccccc1 | 0.39%
5 | CC1CN(C(=O)c2cc(COc3c(F)cccc3F)on2)CCN1C (stereo unspecified) | 0.48%
6 | O=C(CCS(=O)(=O)c1ccccc1)NC1CCCC1 | 5.22%
7 | C=CCOc1ccc(/C=N/n2cncn2)cc1OC | 6.27%
8 | Cc1cc(=O)oc2c3c(cc(OCC(=O)NCCC(=O)N[C@@H](C)C(=O)O)c12)OC(C)(C)CC3 | 2.72%
9 | COc1cc(CC(=O)Nc2nc(-c3ccc(F)c(F)c3)cs2)cc(OC)c1OC | 1.73%
10 | CCOC(=O)c1cccc(NC(=O)CCn2nnc3ccccc32)c1 | 1.37%
11 | Cc1ccsc1C(=O)NNC(=O)COc1ccc(Br)cc1 | 24.9% (active)
12 | CC(C)CC(=O)Nc1nnc(S(=O)(=O)N(C)c2ccc(Cl)cc2)s1 | 26.6% (active)
13 | O=C(NNC(=O)c1ccc2ccccc2c1)c1ccc(Cl)cc1 | 3.28%
14 | Nc1cc(N)nc(SCc2ccc(Cl)cc2)n1 | 24.1%
15 | CCNC(=S)NNC(=O)Cc1ccccc1 | 0.2%
16 | Nc1nc(SC23CC4CC(CC(C4)C2)C3)ns1 | 25.4% (active)
17 | CC1CCC(NC(=O)CNC(=O)c2ccc3ccccc3c2)CC1 (stereo unspecified) | 7.58%
18 | CC1=C(C(=O)OCC2CCCCC2)C(c2ccc(F)cc2)NC(=O)N1 (stereo unspecified) | 9.14%
19 | CC(=O)Nc1ccc(S(=O)(=O)NCCc2ccccc2)cc1 | 3.04%
20 | CCOC(=O)c1c(C)nc2c(c1C)c(=O)oc1ccccc12 | 4.46%
21 | Cc1ccc(CN(C)Cc2cc(=O)oc3cc(C)c(Cl)cc23)cc1 | 28.5% (active)

Row | Structure (SMILES) | inhibition
22 | COc1cccc(C=CC(=O)C=CC=Cc2ccccc2)c1 | -1.3%
23 | CC(=O)Nc1ccc(S(=O)(=O)NC2(C(F)(F)F)C(=O)Nc3c2c(=O)[nH]c(=O)n3Cc2ccccc2)cc1 (stereo unspecified) | 24.4% (active)
24 | O=C(COc1cccc(-n2cnnn2)c1)NCCC1=CCCCC1 | 10.3%
25 | O=C(CCC(=O)c1ccccc1)NCc1cccc(C(F)(F)F)c1 | 2.04%
26 | COc1ccc(Cl)cc1NC(=O)CCS(=O)(=O)c1ccc(Br)cc1 | 10%
27 | C=CCn1c(SCC(=O)NC)nnc1C12CC3CC(CC(C3)C1)C2 | 4.85%
28 | O=C(O)CCSc1nnc(-c2ccccc2)n1-c1ccccc1 | 24.4% (active)
29 | NC(=O)NCCCC(=O)O | 4.24%
30 | Fc1ccc(/C=N/Nc2nc(-c3cccnc3)nc3ccccc23)cc1 | 25.3% (active)
31 | O=c1cc(-c2ccccc2)nc(N2CCCCC2)[nH]1 | -3.66%
32 | Cc1cc(Br)ccc1SCC(=O)OCC(=O)NCc1ccc2c(c1)OCO2 | 25.2% (active)
33 | Cc1ccc(S(=O)(=O)NC(=O)N2CCCN(Cc3ccc(F)cc3)CC2)cc1 | 9.06%
34 | O=C1C(Cl)=C(Oc2ccccc2)C(=O)c2ccccc21 | 33.9% (active)
35 | Cc1nn(-c2ccccc2)c(C)c1/C=N/NC(=O)CSc1nc2ccccc2c(=O)n1-c1ccccc1 | 2.37%
36 | N#Cc1c(-c2ccc(F)cc2)nc(-c2ccccc2)[nH]c1=O | 1.36%
37 | CCCC(O)(c1ccccc1)C(c1ccccc1)c1ccccn1 (stereo unspecified) | 0.64%
38 | C/C=C/c1ccc(OCCCCN2CCC(C)CC2)c(OC)c1 | 2.16%
39 | CC(=O)COc1ccc2c(-c3ccccc3)cc(=O)oc2c1 | -1.64%
40 | CC1C(C)N(C(=O)CCl)c2ccccc2N1C(=O)CCl (stereo unspecified) | 2.69%
41 | COc1ccc(C(=O)CSc2nnc(NC(=O)C3CC(=O)N(c4cccc(OC)c4)C3)s2)cc1 (stereo unspecified) | -6.09%
42 | Cc1cc(=O)[nH]c(SCc2cc(Cl)ccc2OC(F)F)n1 | 26.4% (active)

Row | Structure (SMILES) | inhibition
43 | CCOC(=O)N1CCN(c2cc(C)c([N+](=O)[O-])cc2F)CC1 | 6.77%
44 | CC(=O)NCC(=O)N(Cc1ccco1)C1(C(=O)NC2CCCC2)CCCCC1 | 1.82%
45 | O=C(c1cc2c(s1)CCC2)N1CCN(c2ccccc2)CC1 | 1.7%
46 | O=C(c1ccc2c(c1)C(=O)N(Cc1ccncc1)C2=O)N1CCN(S(=O)(=O)c2ccc(OC(F)(F)F)cc2)CC1 | 5.75%
47 | O=C(NCCc1ccccn1)c1nc(Cn2cc([N+](=O)[O-])cn2)no1 | -4.12%
48 | CCCCCCCCCCCC(=O)O | 30.2% (active)
49 | CCCC1NC(=S)NC(C)=C1C(C)=O (stereo unspecified) | -9.47%
50 | Cc1ccc(S(=O)(=O)n2oc(=O)c(C3CCCCC3)c2N)cc1 | 30.4% (active)
51 | CCOC(=O)CN/C=C(\C#N)c1ccc(F)cc1 | -0.66%
52 | COc1ccc(C2c3c(C)nn(-c4ccccc4)c3NC(=O)N2c2ccccc2)cc1 (stereo unspecified) | 0.39%
53 | CC(C)c1nc(CNC(=O)CC2C(=O)NCCN2Cc2cccc(F)c2F)cs1 (stereo unspecified) | 3.42%
54 | Cc1ccc(S(=O)(=O)N2CCN(S(=O)(=O)N3CCOCC3)CC2)cc1 | 2.69%
55 | COc1ccc(NS(=O)(=O)c2ccc(O)c(C(=O)OCC(=O)NC3CCCCC3)c2)cc1 | 19.8%
56 | CCCS(=O)(=O)Nc1c(C(=O)O)[nH]c2ccccc12 | 1.36%
57 | CC(=O)Nc1ccc(S(=O)(=O)NC2(C(F)(F)F)C(=O)NC(C)=C2C#N)cc1 (stereo unspecified) | 0.09%
58 | Cc1ccc(NS(=O)(=O)c2ccc(N/N=C/c3ccccc3OCC(=O)O)c([N+](=O)[O-])c2)c(C)c1 | 4.33%
59 | CCOC(=O)c1ccccc1N1C(=O)C2Sc3[nH]c(=O)sc3C(/C=C/c3ccccc3)C2C1=O (stereo unspecified) | 1.84%
60 | CCN(CC)C(=O)Oc1ccc(Br)cc1C(=O)Nc1ccc(F)c(Cl)c1 | 7.03%
61 | CCCCN(CC)CCCNC(=O)c1ccc(CSc2nc3ccncc3[nH]2)cc1 | -2.43%
